Consider 38 molecules from PubChem BioAssay (NCI).

Compounds without any hit were thinned out: in the full panel of roughly 79,000, 15% have a hit. Values without a mark were called inactive. The source made the active and inactive calls. No stated cut-off is given here; in the data, active means growth inhibition above about 70%; inactive means the rest.

The first experiment in a line: NCI Yeast Anticancer Drug Screen. Data for the rad52 strain (AID 147).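 Further: 0% = growth of vehicle-treated control cultures.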 Conditions: S. cerevisiae rad52 mutant growth inhibition; at 3.7 µM; hits give high values. In short, it runs like this:
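The repair-mutant yeast strain was incubated with compounds, then growth was read and inhibition derived relative to vehicle.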
For `O=[N+]([O-])c1cc[n+]([O-])cc1`, the growth inhibition is 2%.
`CC1(C)CC(=O)C(/C=N/c2nc(-c3ccccc3)cs2)=C(O)C1`: the growth inhibition was 5%.
Consider `Nc1nc(N)c2nc(CNc3ccc(C(=O)NC(CCC(=O)O)C(=O)O)cc3F)cnc2n1` (stereo unspecified), for which the growth inhibition was 42%.
In the case of `COC(=O)CC1(O)C(/C=C/c2ccccc2)C(C(=O)OC)C(=O)C(C(=O)OC)C1C(=O)OC` (stereo unspecified), the growth inhibition is 0%.
In the case of `CC(C)(C)c1ccc(NS(=O)(=O)c2ccc(N)cc2)cc1`, the growth inhibition is -1%.
For the molecule `CCN(CC)CCNc1ccc([N+](=O)[O-])c2nc3ccccc3c(N)c12`, the growth inhibition was -6%.
In the case of `CCCCN(CCCC)C(=O)/C=C/c1ccccc1`, the growth inhibition was -9%.
With `O=c1[nH]c(-c2ccccc2)nc2c1sc1nc3ccccc3n12`, the growth inhibition is -31%.
On the same count and under the same terms, next, `O=[N+]([O-])c1ccc2c(c1)/C(=N/N=C1c3ccccc3Cc3ccccc31)c1cc([N+](=O)[O-])cc([N+](=O)[O-])c1-2`: 32%; `CC(C)C(C)/C=C\C(C)C1CCC2C3=CC=C4CC(O)CCC4(C)C3CCC21C` (stereo unspecified): -2%.
As for `O=C1Nc2ccc(Br)cc2C1=Nc1ccc2c(c1)OCO2`, the growth inhibition is 8%.
On the same count and under the same terms, then `CCCCOCn1c(=O)[nH]c(=O)c2cc(Br)ccc21`, with -45%; and `Cc1ccc(S/C(=C\C(=O)O)c2ccccc2)cc1`, with 7%.
The same measure, in the same setting: then `O=[N+]([O-])/C=C/c1cc(Cl)c(/C=C/[N+](=O)[O-])cc1Cl`, with 55%; and `Cc1cc(S(=O)(=O)Nc2nnc3cnc4ccccc4n23)c(S)cc1Cl`, with 0%; and `O=C(/C=C/c1cc(Cl)cc(Cl)c1O)c1cccc(O)c1`, with 36%.
On the same count and under the same terms, next, `NC1CCCCC1N.Nc1c(N=Nc2ccc(-c3ccc(N=Nc4cc(S(=O)(=O)[O-])c5ccccc5c4N)cc3)cc2)cc(S(=O)(=O)[O-])c2ccccc12.[OH3+].[OH3+].[Pt+4]`: 4%; `COC(=O)CCC(NC(=S)N/N=C(\C)c1ccccn1)C(=O)OC` (stereo unspecified): -27%; `NC(=O)C(=O)NNc1ccccc1`: 12%.
With `COc1cc(C2SCC(=O)N2c2ccc(-c3ccc(-n4c(-c5ccccc5)nc5ccccc5c4=O)cc3)cc2)ccc1O` (stereo unspecified), the growth inhibition was 0%.
As for `COc1ccc(/C=C/c2sc3ccccc3[n+]2CCCCI)cc1OC`, the growth inhibition is 1%.
With `Cc1c(C(C)C)cc(OCCO)cc1C(C)C`, the growth inhibition is -1%.
Same read-out and setting: next, `Cc1cc(NCCCCCCCCNc2cc(C)nc3cc(N)ccc23)c2ccc(N)cc2n1`: -45%; `C=C(Cl)COC(=O)Nc1cccc(Cl)c1`: 8%; `CC(=O)OC1CC2C(C)(C)C(=O)C=C[C@]2(C)C2CCC3(C)C(=CCC3[C@H](CO)C[C@H](O)C(=O)C(C)(C)O)[C@]12C` (stereo partly specified): -4%.
Turning to `COc1ccc(/C=C/C(=O)c2ccccc2)cc1OC`, the growth inhibition was -42%.
For the molecule `COc1c(O)c(C=O)c(Br)c(C=O)c1O`, the growth inhibition was 6%.
Consider `O=[N+]([O-])c1cc(Cl)cnc1Br`, for which the growth inhibition is 46%.
On to `Cc1ccc2c(c1)C1(SC(C)C(=O)N1c1ccc(Cl)cc1)C(=O)N2` (stereo unspecified), for which the growth inhibition is 4%.
As for `COc1cc(CSc2ccc(O)cc2)cc(O)c1O`, the growth inhibition is 3%.
The same measure, in the same setting: next, `Cc1ccc2c3ccc4c(c3n(C)c2c1)C(=O)C=CC4=O`: -66%.
Regarding `O=C(Nc1ccc(Cl)cc1)Nc1nnc2nc(C(C(=O)c3cccc([N+](=O)[O-])c3Cl)c3nc4nnc(NC(=O)Nc5ccc(Cl)cc5)n4[nH]c3=O)c(=O)[nH]n12`, the growth inhibition was 2%.
Same read-out and setting: next, `O=C(O)C1CC(c2ccccc2)=NN1c1ccccc1` (stereo unspecified): -9%; `CCCCc1ccc(-n2c(C)c(COC(=O)NC)c(COC(=O)NC)c2C)cc1`: -10%.
In the case of `CCC(=O)c1cc(C(=O)C(=S)SC)cc(C(=O)C(=S)SC)c1`, the growth inhibition is 57%.
Turning to `CCn1c(O)c(C=Nc2ccccc2)s/c1=N/Nc1nc(-c2ccccc2)cs1`, the growth inhibition was 5%.
Regarding `Cc1ccccc1N=C(NO)c1ccccc1`, the growth inhibition is 9%.
In the case of `Cc1nc2ccccc2nc1NNc1ccccc1`, the growth inhibition is -8%.

The experiment is the same for the next values; noted with them: S. cerevisiae rad52 mutant growth inhibition; at 11.0 µM; hits give high values.
`O=[N+]([O-])c1cc[n+]([O-])cc1`: the growth inhibition was 4%.
Take `CC1(C)CC(=O)C(/C=N/c2nc(-c3ccccc3)cs2)=C(O)C1`: the growth inhibition is 19%.
In the case of `Nc1nc(N)c2nc(CNc3ccc(C(=O)NC(CCC(=O)O)C(=O)O)cc3F)cnc2n1` (stereo unspecified), the growth inhibition was 62%.
For the molecule `COC(=O)CC1(O)C(/C=C/c2ccccc2)C(C(=O)OC)C(=O)C(C(=O)OC)C1C(=O)OC` (stereo unspecified), the growth inhibition was 1%.
As to `CC(C)(C)c1ccc(NS(=O)(=O)c2ccc(N)cc2)cc1`, the growth inhibition was 1%.
As for `CCN(CC)CCNc1ccc([N+](=O)[O-])c2nc3ccccc3c(N)c12`, the growth inhibition was 10%.
Regarding `CCCCN(CCCC)C(=O)/C=C/c1ccccc1`, the growth inhibition was -11%.
Same read-out and setting: next, `O=c1[nH]c(-c2ccccc2)nc2c1sc1nc3ccccc3n12`: -23%; `O=[N+]([O-])c1ccc2c(c1)/C(=N/N=C1c3ccccc3Cc3ccccc31)c1cc([N+](=O)[O-])cc([N+](=O)[O-])c1-2`: 91% (active).
Take `CC(C)C(C)/C=C\C(C)C1CCC2C3=CC=C4CC(O)CCC4(C)C3CCC21C` (stereo unspecified): the growth inhibition was -1%.
With `O=C1Nc2ccc(Br)cc2C1=Nc1ccc2c(c1)OCO2`, the growth inhibition is 3%.
Regarding `CCCCOCn1c(=O)[nH]c(=O)c2cc(Br)ccc21`, the growth inhibition was -30%.
On to `Cc1ccc(S/C(=C\C(=O)O)c2ccccc2)cc1`, for which the growth inhibition is 12%.
The same measure, in the same setting: then `O=[N+]([O-])/C=C/c1cc(Cl)c(/C=C/[N+](=O)[O-])cc1Cl`, with 74% (active); and `Cc1cc(S(=O)(=O)Nc2nnc3cnc4ccccc4n23)c(S)cc1Cl`, with 4%.
Regarding `O=C(/C=C/c1cc(Cl)cc(Cl)c1O)c1cccc(O)c1`, the growth inhibition is 80% (active).
Same read-out and setting: next, `NC1CCCCC1N.Nc1c(N=Nc2ccc(-c3ccc(N=Nc4cc(S(=O)(=O)[O-])c5ccccc5c4N)cc3)cc2)cc(S(=O)(=O)[O-])c2ccccc12.[OH3+].[OH3+].[Pt+4]`: 47%; `COC(=O)CCC(NC(=S)N/N=C(\C)c1ccccn1)C(=O)OC` (stereo unspecified): 1%.
Regarding `NC(=O)C(=O)NNc1ccccc1`, the growth inhibition is 39%.
Regarding `COc1cc(C2SCC(=O)N2c2ccc(-c3ccc(-n4c(-c5ccccc5)nc5ccccc5c4=O)cc3)cc2)ccc1O` (stereo unspecified), the growth inhibition is 2%.
With `COc1ccc(/C=C/c2sc3ccccc3[n+]2CCCCI)cc1OC`, the growth inhibition is -2%.
As to `Cc1c(C(C)C)cc(OCCO)cc1C(C)C`, the growth inhibition was -4%.
With `Cc1cc(NCCCCCCCCNc2cc(C)nc3cc(N)ccc23)c2ccc(N)cc2n1`, the growth inhibition was 75% (active).
Same read-out and setting: then `C=C(Cl)COC(=O)Nc1cccc(Cl)c1`, with 30%; and `CC(=O)OC1CC2C(C)(C)C(=O)C=C[C@]2(C)C2CCC3(C)C(=CCC3[C@H](CO)C[C@H](O)C(=O)C(C)(C)O)[C@]12C` (stereo partly specified), with -3%.
`COc1ccc(/C=C/C(=O)c2ccccc2)cc1OC`: the growth inhibition was -30%.
Regarding `COc1c(O)c(C=O)c(Br)c(C=O)c1O`, the growth inhibition was 17%.
Take `O=[N+]([O-])c1cc(Cl)cnc1Br`: the growth inhibition is 75% (active).
For `Cc1ccc2c(c1)C1(SC(C)C(=O)N1c1ccc(Cl)cc1)C(=O)N2` (stereo unspecified), the growth inhibition is 16%.
Still for that read-out and setting: next, `COc1cc(CSc2ccc(O)cc2)cc(O)c1O`: 5%; `Cc1ccc2c3ccc4c(c3n(C)c2c1)C(=O)C=CC4=O`: -53%; `O=C(Nc1ccc(Cl)cc1)Nc1nnc2nc(C(C(=O)c3cccc([N+](=O)[O-])c3Cl)c3nc4nnc(NC(=O)Nc5ccc(Cl)cc5)n4[nH]c3=O)c(=O)[nH]n12`: 2%.
Turning to `O=C(O)C1CC(c2ccccc2)=NN1c1ccccc1` (stereo unspecified), the growth inhibition was 4%.
For the molecule `CCCCc1ccc(-n2c(C)c(COC(=O)NC)c(COC(=O)NC)c2C)cc1`, the growth inhibition was 5%.
Turning to `CCC(=O)c1cc(C(=O)C(=S)SC)cc(C(=O)C(=S)SC)c1`, the growth inhibition is 97% (active).
With `CCn1c(O)c(C=Nc2ccccc2)s/c1=N/Nc1nc(-c2ccccc2)cs1`, the growth inhibition is 10%.
Consider `Cc1ccccc1N=C(NO)c1ccccc1`, for which the growth inhibition was 22%.
On the same count and under the same terms, then `Cc1nc2ccccc2nc1NNc1ccccc1`, with -4%.
